Assay results reported in PubChem BioAssay.
Values joined by “and” are separate entries in the source; they are usually repeats but may differ in a detail not shown here. Equal values may be shown once.

Tested on: Chordin-like protein 2 (CHRDL2)
Assay: compounds binding chordin-like 2 – biochemical, small-molecule microarray, 635 nm fluorescence, primary screen (AID 1126);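 further: printed compound slides probed with Chrdl2 protein at 4 µg/mL for 1 h at 4 C; score merges 667 nm emission intensity with signal to noise over three replicate slides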
Conditions: fluorescence 635 nm, higher = more signal

Row | SMILES | composite z-score
1 | CC(C)=NOC[C@@H](O)COCc1ccco1 | 0.397
2 | COC(=O)C1=C(C)N(Cc2ccccc2)C2=C(C(C)=O)C[C@@](O)(C(=O)OC)C(=O)N2[C@@H]1c1ccccc1 | 0.571 and 0.377
3 | COC(=O)[C@@]1(Cc2ccc(OC)cc2)[C@H]2c3cc(C(=O)N(C)C)n(Cc4ccc(O)c(OC)c4)c3C[C@H]2CN1C(=O)c1ccccc1 | -1.12 and -0.44
4 | C=CC[C@H](O)c1ccc(OCCO)cc1 | -0.978 and 0.193
5 | CC(C)=NO[C@@H](C)c1cc(-c2c(C)cc(C)cc2C)no1 | 0.227
6 | C[N+](C)(C)CCCCNC(=O)[C@H]1C[C@H]2C(=O)N[C@@H](CCCC[N+](C)(C)C)C(=O)N2[C@H]1c1ccc(O)cc1 | 1.5 and 1.48
7 | C[C@@]1([C@@H](NC(=O)Cc2ccccc2)c2ccc(-c3ccccc3)cc2)C[C@H]1C1CCCCC1 | 0.261 and -0.0345 and -0.954
8 | CCN1C(=O)[C@H]2[C@H]3[C@H](O)[C@H](O)CC(=NOC)[C@@H]3CC[C@H]2C1=O | 0.508
9 | O=C1NC(=O)C2C1C=CC(C(O)c1ccc([N+](=O)[O-])cc1)N2Nc1ccc(Cl)cc1Cl (stereo not given) | -0.532 and -0.0926
10 | C=C[C@H](C)[C@@H](O)c1ccc(OCCO)cc1 | -1.32 and -0.668
11 | CC(C)CON=C1C[C@@H](O)[C@@H](O)[C@@H]2[C@@H]3C(=O)N(c4cccc(Oc5ccccc5)c4)C(=O)[C@@H]3CC[C@H]12 | 0.22
12 | CO[C@H]1COC(=O)CC=C[C@@H](C)COC(=O)[C@H](CCSC)NC(=O)CC=C[C@@H]1C | 1.54 and 1.65
13 | C=C[C@@H](OC)[C@H](O)c1ccc(OCCO)cc1 | -0.866 and -1.44
14 | CCOC(=O)c1ccc(NC(=O)O[C@H]2[C@H](OC(=O)Nc3ccccc3)[C@@H](OC(=O)Nc3ccccc3)[C@@H](OC)O[C@@H]2CO)cc1 | -0.193 and -0.279
15 | C=CCN(C(=O)C(c1cccs1)N(CCOCCO)C(=O)/C=C\C(=O)O)c1ccc(OC)cc1 (stereo not given) | -0.166 and -3.29
16 | C#CCN1C(/C=C/c2ccccc2)C(=O)OC[C@H]1c1ccccc1 (stereo not given in full) | 0.852 and -0.0756
17 | CO[C@@H]1COC(=O)CC=C[C@H](C)COC(=O)[C@H](C)NC(=O)CC=C[C@H]1C | 1.06
18 | Cc1cc2c(nc1C)CCCN2CC(O)CN1CCCc2nc(-c3ccc(Br)cc3)ccc21 (stereo not given) | 0.955 and 1.08
19 | C=CCN(CCCCC)C(=O)C(c1cccs1)N(CCOCCO)C(=O)/C=C\C(=O)O (stereo not given) | -1.91 and -1.04
20 | COc1ccc(-c2ccc3c(n2)CCCN3CC(O)CN2CCCc3nc(-c4ccc(Br)cc4)ccc32)cc1 (stereo not given) | 0.708 and 0.919

Row | SMILES | composite z-score
21 | C=C[C@H](OC)[C@@H](O)c1ccc(OCCO)cc1 | -2.3 and -0.674
22 | C=CCN(C(=O)C1N(CCCCCCO)C(=O)C2C(C(=O)O)C3C=CC21O3)c1ccc(OC)cc1 (stereo not given) | -2.65 and -2.43
23 | O=C1C[C@]2(c3ccc([N+](=O)[O-])cc3)C(=O)N(Cc3ccccc3)c3cc(CO)ccc3[C@H]2N1C1CCCCC1 | -0.468 and 0.393
24 | C=CCN(C(=O)C1N(c2c(Cl)cccc2CO)C(=O)C2C(C(=O)O)C3C=CC21O3)c1ccc(OC)cc1 (stereo not given) | -0.702 and -2.38
25 | C=CCN(C(=O)C1N(CCOCCO)C(=O)C2C(C(=O)O)C3C=CC21O3)C(C)(C)C (stereo not given) | -3.33 and -1.51
26 | COC(=O)C1=C2N(Cc3ccccc3)C(C)=C(C(=O)OC)[C@@H](c3ccccc3)N2C(=O)[C@](O)(C(=O)OC)C1 | 0.392 and 0.77
27 | O=c1n(-c2ccccc2)c(=O)n2n1CC[C@@H]1C(=NOC[C@@H](O)COCc3ccco3)[C@H]3O[C@H]3[C@@H](O)[C@@H]12 | 1.31 and 0.628
28 | CC(CO)N1C(=O)[C@@H]2C3C(=O)OCCC=C[C@H]3OC23C=CCN(c2ccc(Cl)cc2)C(=O)[C@@H]13 (stereo not given in full) | -1.51 and -0.496
29 | CC(C)[Si]1(C(C)C)OCc2cc(CCCc3cc4c(c(CCc5ccccc5)n3)[Si](C(C)C)(C(C)C)OC4)nc(CCc3ccccc3)c21 | -0.126 and 0.424
30 | C=CCN(Cc1ccccc1)C(=O)C1N(CCOCCO)C(=O)C2C(C(=O)O)C3C=CC21O3 (stereo not given) | -3.42 and -2.87
31 | C[N+](C)(C)CCCCCCNC(=O)[C@H]1C[C@H]2C(=O)N[C@@H](CCCC[N+](C)(C)C)C(=O)N2[C@H]1c1cccc(OCCO)c1 | 1.22 and 1.04
32 | CCCCCN1CC=CC23O[C@@H]4C=CCCOC(=O)C4[C@H]2C(=O)N(C(C)CO)[C@@H]3C1=O (stereo not given in full) | -0.397 and -0.845
33 | O=C1[C@H]2[C@H]3[C@H](O)[C@H](O)CC(=NOCc4ccccc4)[C@H]3CC[C@H]2C(=O)N1Cc1ccccc1 | 0.374
34 | CO[C@H]1COC(=O)CC=C[C@H](C)[C@H](OC)COC(=O)[C@@H](C)COC(=O)CC=C[C@@H]1C | 1.16 and 0.85
35 | CN1C(=O)C2CC=C([C@H]3Oc4ccccc4S(=O)(=O)N4CCC[C@@H]34)CC2C1=O (stereo not given in full) | -0.144 and 0.153
36 | C[C@@H](ON=C1[C@H]2CCn3c(=O)n(-c4ccccc4)c(=O)n3[C@H]2[C@H](O)[C@@H]2O[C@H]12)c1cn([C@H](CO)Cc2ccccc2)nn1 | 0.353
37 | CCOC(=O)C[C@H]1[C@H](OC(=O)c2ccccc2-c2ccccc2)[C@@H](NC(=O)Cc2ccc(OC)cc2)c2cc(OCCCO)ccc2N1C(=O)c1ccc2ccccc2n1 | -0.0194 and -0.181
38 | CCOC(=O)[C@H](CC(C)C)NC(=O)CCC1CC(OC(=O)NCc2cccc3ccccc23)CC2(CCCC(COC(=O)NCc3ccccc3)O2)O1 (stereo not given in full) | -0.139
39 | Cc1ccc(S(=O)(=O)N[C@@H]2COC(=O)CC=C[C@@H](C)[C@@H]3C=C[C@H](O)[C@@H](COC(=O)CC=C[C@H]2C)O3)cc1 | 0.711 and 0.396
40 | CO[C@@H]1COC(=O)[C@H](Cc2ccccc2)NC(=O)CC=C[C@@H](C)[C@H](OC)COC(=O)[C@@H](C)NC(=O)CC=C[C@H]1C | 1.03 and 1.43
